The values below come from PubChem BioAssay (Tox21).

Assay [1] concerns the target Acetylcholinesterase (Homo sapiens) (UniProt P22303). The experiment in a line: Acetylcholinesterase (AChE) small molecule antagonists: enzyme-based qHTS assay (AID 1347397; calls by dose curve; further: nearly all actives have a fitted effect of over 55% in size). The settings on record: Potency: AChE enzyme activity inhibition; outcome: AChE enzyme activity inhibition. The method in brief: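 Compound or DMSO vehicle was pin-transferred onto recombinant human AChE (50 mU/mL as dispensed) and left 30 min at room temperature. Acetylthiocholine with DTNB then started the reaction, read colorimetrically 10 min later.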
Background: qHTS replaces the single test concentration by a dilution series.

Assay [2] has the same target. Briefly: Acetylcholinesterase (AChE) small molecule antagonists: enzyme-based qHTS assay with human liver microsomes (AID 1347399; calls by dose curve; further: nearly all actives have a fitted effect of over 60% in size). The settings on record: Potency: qHTS inhibition; outcome: qHTS inhibition. In outline: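 Recombinant human AChE (50 mU/mL in the enzyme mix) and human liver microsomes (0.25 mg/mL final) were preincubated with compound and NADPH (0.25 mg/mL final) for 30 min at 37 C. Acetylthiocholine/DTNB was then added; thiocholine was read colorimetrically after 10 min at room temperature.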

Assay [3] can be described thus: qHTS assay for small molecule agonists of the p53 signaling pathway (AID 651631; calls by dose curve; further: nearly all actives have a fitted effect of over 15% in size). In outline:
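Quantitative high-throughput format: 4,000 p53RE-bla HCT-116 cells/well, 5 h pre-incubation, 16 h compound exposure at 37 °C, 2 h room-temperature substrate step, fluorescence intensity measured.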

Assay [4] in a line: qHTS assay for small molecules that induce genotoxicity in human embryonic kidney cells expressing luciferase-tagged ATAD5 (AID 651632). Further: nearly all actives have a fitted effect of over 15% in size. In outline: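 Quantitative HTS in HEK293T expressing luciferase-tagged ATAD5, whose levels rise upon DNA damage. Exposure ran 16 hr at 37C and 5% CO2, with luminescence read 30 min after Amplite addition at room temperature.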
The nature of assay [5]: qHTS assay for small molecule agonists of the p53 signaling pathway - cell viability (AID 651633; calls by dose curve;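 further: p53RE-bla HCT reporter cells with a stable beta-lactamase p53 reporter; series mostly up to about 83 µM; nearly all actives have a fitted effect of over 30% in size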). The method in brief: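 p53RE-bla cells, seeded at 4,000 per well and rested 5 h at 37 C/5% CO2, received compounds in DMSO for 16 h at 37 C. CellTiter-Glo was then added, and luminescence was read after 30 min at room temperature to gauge cytotoxicity.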
Assay [6] in a line: qHTS assay for small molecules that induce genotoxicity in human embryonic kidney cells expressing luciferase-tagged ATAD5 - cell viability (AID 651634; calls by dose curve; further: nearly all actives have a fitted effect of over 25% in size). In outline: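 After 15.5 hr incubation with compound at 37C, 5% CO2, HEK293T ATAD5-luciferase cells received CellTiter-Fluor reagent; fluorescence intensity was quantified following 30 min at 37C.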
Assay [7] can be described thus: qHTS assay for small molecule disruptors of the mitochondrial membrane potential - cell viability (AID 720634; calls by dose curve;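 further: human HepG2 liver cancer cells; series mostly up to about 83 µM; nearly all actives have a fitted effect of over 20% in size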). The method in brief:
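ATP-based luminescent viability readout (CellTiter-Glo, 30 min, room temperature) in HepG2 cells multiplexed with the m-MPI membrane potential dye; compound exposure lasted 1 hr at 37 C.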

A short description of assay [8]: qHTS assay to test for compound auto fluorescence at 590 nm (red) in HepG2 cells (AID 720674). In outline: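 Compound auto-fluorescence is scored relative to Rose Bengal sodium, measured at 540/590 nm in live HepG2 cultures after 1 hr compound contact (37 C, 5% CO2).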
The nature of assay [9]: qHTS assay to test for compound auto fluorescence at 535 nm (green) in HepG2 cells (AID 720675).
The nature of assay [10]: qHTS assay to test for compound auto fluorescence at 460 nm (blue) in HEK293 cells (AID 720678). In outline: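 HEK293, 2,000 cells/well, 10% dialyzed FBS; attach 4-5 hr 37C; pin compound or DMSO; o/n 37C/5% CO2; fluorescence 405/460 nm; triamterene-equivalent units.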
Assay [11] can be described thus: qHTS assay to test for compound auto fluorescence at 590 nm (red) in HEK293 cells (AID 720679). The method in brief: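 Intensity at 540nm excitation and 590nm emission is reported as Rose Bengal sodium-equivalent autofluorescence. Measurements followed overnight exposure (37C, 5% CO2) of HEK293 cells, 2,000 per well, to 23 nL compound.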
Assay [12] is described as follows: qHTS assay to test for compound auto fluorescence at 535 nm (green) in HEK293 cells (AID 720680).
A short description of assay [13]: qHTS assay to test for compound auto fluorescence at 460 nm (blue) in HEK293 cell free culture (AID 720681). In outline:
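Test compounds were pinned into cell-free culture medium (DMEM with 10% FBS) and fluorescence was read directly at Ex/Em 405/460 nm. Signals were expressed as fluorescence equivalents of triamterene, with DMSO vehicle as control.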

Assay [14] is described as follows: qHTS assay to test for compound auto fluorescence at 535 nm (green) in HEK293 cell free culture (AID 720682). The method in brief:
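Measurement is a direct plate read of green fluorescence (485 nm in, 535 nm out) after compound addition to serum-supplemented DMEM lacking cells, with fluorescein used to express intensities.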

The nature of assay [15]: qHTS assay to test for compound auto fluorescence at 590 nm (red) in HEK293 cell free culture (AID 720683). In outline:
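Tox21 10K library compounds were pinned into cell-free DMEM with 10% FBS and fluorescence was read at excitation 540 nm. Activity is expressed as Rose Bengal sodium equivalency.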

Assay [16] is described as follows: qHTS assay to test for compound auto fluorescence at 590 nm (red) in HepG2 cell free culture (AID 720684). In outline: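 Ex 540 / Em 590 nm read of compound in cell-free MEM (10% FBS). Rose Bengal sodium reference.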
The nature of assay [17]: qHTS assay to test for compound auto fluorescence at 460 nm (blue) in HepG2 cell free culture (AID 720685). The method in brief:
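Cell-free plates of MEM plus 10% FBS received 23 nL compound or DMSO vehicle; blue-channel (405/460 nm) intensity scored against triamterene as reference fluorophore.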

A short description of assay [18]: qHTS assay to test for compound auto fluorescence at 535 nm (green) in HepG2 cell free culture (AID 720686).
Assay [19] is described as follows: qHTS assay to test for compound auto fluorescence at 460 nm (blue) in HepG2 cells (AID 720687). In outline: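 Cells (2,000/well in MEM with 10% FBS) attached overnight at 37 C, then were exposed to compound or DMSO for 1 hr at 37 C, 5% CO2. Fluorescence read at Ex/Em 405/460 nm, expressed as triamterene-equivalent signal.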
Assay [20] in a line: qHTS assay to identify small molecule antagonists of the glucocorticoid receptor (GR) signaling pathway - cell viability counter screen (AID 720693). Further: nearly all actives have a fitted effect of over 55% in size.
Assay [21] can be described thus: qHTS assay for identifying genotoxic compounds that show differential cytotoxicity against isogenic chicken DT40 cell lines with known DNA damage response pathways - wild type cell line (AID 743012). Further: potency means the concentration at half of the fitted maximal effect; nearly all actives have a fitted effect of over 60% in size. The method in brief: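 Luminescent ATP viability signal (CellTiter-Glo, 30 min RT) recorded after wild type DT40 cells were incubated with compounds for 40 h at 37 C/5% CO2.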

Assay [22] in a line: qHTS assay for identifying genotoxic compounds that show differential cytotoxicity against isogenic chicken DT40 cell lines with known DNA damage response pathways - Rev3 mutant cell line (AID 743014). Further: potency means the concentration at half of the fitted maximal effect; nearly all actives have a fitted effect of over 55% in size.
Assay [23] can be described thus: qHTS assay for identifying genotoxic compounds that show differential cytotoxicity against isogenic chicken DT40 cell lines with known DNA damage response pathways - Rad54/Ku70 mutant cell line (AID 743015). Further: potency means the concentration at half of the fitted maximal effect; nearly all actives have a fitted effect of over 60% in size.
Assay [24] can be described thus: qHTS assay to identify small molecule antagonists of the androgen receptor (AR) signaling pathway - cell viability counter screen (AID 743033; further: nearly all actives have a fitted effect of over 45% in size).
Assay [25] can be described thus: qHTS assay to identify small molecule antagonists of the androgen receptor (AR) signaling pathway using the MDA cell line - cell viability counter screen (AID 743041; further: nearly all actives have a fitted effect of over 45% in size). In outline:
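In this qHTS counter assay, fluorescence intensity after CellTiter-Fluor addition indicated viability of MDA-kb2 AR-luc cells given compounds and R1881 for 16 h at 37C.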

Assay [26] can be described thus: qHTS assay to identify small molecule antagonists of the thyroid receptor (TR) signaling pathway - cell viability counter screen (AID 743064). Further: potency means the concentration at half of the fitted maximal effect; nearly all actives have a fitted effect of over 50% in size. In outline:
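Compounds were tested on GH3.TRE-Luc cells in the presence of T3 at 1 nM final. Following 23.5 h at 37 °C, cell viability was quantified by CellTiter-Fluor.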

Assay [27] can be described thus: qHTS assay to identify small molecule antagonists of the thyroid receptor (TR) signaling pathway (AID 743065). Further: potency means the concentration at half of the fitted maximal effect; nearly all actives have a fitted effect of over 55% in size. The method in brief: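 GH3.TRE-Luc rat pituitary cells carrying two TR response elements driving luciferase were plated for 4 h, given compound plus 1 nM T3 (final), and incubated 23.5 h at 37 C. ONE-Glo luminescence measured reporter inhibition; CellTiter-Fluor fluorescence tracked cytotoxicity.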

In assay [28] the test system is thyroid hormone receptor (rat, GH3 cells). Briefly: qHTS assay to identify small molecule agonists of the thyroid receptor (TR) signaling pathway (AID 743066; calls by dose curve).
A short description of assay [29]: qHTS assay to identify small molecule antagonists of the estrogen receptor alpha (ER-alpha) signaling pathway using the BG1 cell line - cell viability counter screen (AID 743081).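 Further: compound given together with 17beta-estradiol as the ER stimulus; series mostly up to about 70 µM; nearly all actives have a fitted effect of over 45% in size.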
Assay [30] has as its target Aromatase (Homo sapiens) (UniProt P11511). Briefly: qHTS assay to identify aromatase inhibitors (AID 743083).
Assay [31] deals with Aryl hydrocarbon receptor (Homo sapiens) (UniProt P35869). Briefly: qHTS assay to identify small molecule that activate the aryl hydrocarbon receptor (AhR) signaling pathway (AID 743085).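 Further: HG2L7.5c1 human HepG2 liver cells with stably integrated DRE-driven firefly reporter; series mostly up to about 70 µM; nearly all actives have a fitted effect of over 15% in size.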 The method in brief: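 24 h compound exposure, 37C, HepG2-derived HG2L7.5c1 cells with DRE-responsive luciferase. Readouts: fluorescence viability, then luminescence at room temperature after 30 min.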
Aryl hydrocarbon receptor (Homo sapiens), sequence (P35869 whole entry, looked up): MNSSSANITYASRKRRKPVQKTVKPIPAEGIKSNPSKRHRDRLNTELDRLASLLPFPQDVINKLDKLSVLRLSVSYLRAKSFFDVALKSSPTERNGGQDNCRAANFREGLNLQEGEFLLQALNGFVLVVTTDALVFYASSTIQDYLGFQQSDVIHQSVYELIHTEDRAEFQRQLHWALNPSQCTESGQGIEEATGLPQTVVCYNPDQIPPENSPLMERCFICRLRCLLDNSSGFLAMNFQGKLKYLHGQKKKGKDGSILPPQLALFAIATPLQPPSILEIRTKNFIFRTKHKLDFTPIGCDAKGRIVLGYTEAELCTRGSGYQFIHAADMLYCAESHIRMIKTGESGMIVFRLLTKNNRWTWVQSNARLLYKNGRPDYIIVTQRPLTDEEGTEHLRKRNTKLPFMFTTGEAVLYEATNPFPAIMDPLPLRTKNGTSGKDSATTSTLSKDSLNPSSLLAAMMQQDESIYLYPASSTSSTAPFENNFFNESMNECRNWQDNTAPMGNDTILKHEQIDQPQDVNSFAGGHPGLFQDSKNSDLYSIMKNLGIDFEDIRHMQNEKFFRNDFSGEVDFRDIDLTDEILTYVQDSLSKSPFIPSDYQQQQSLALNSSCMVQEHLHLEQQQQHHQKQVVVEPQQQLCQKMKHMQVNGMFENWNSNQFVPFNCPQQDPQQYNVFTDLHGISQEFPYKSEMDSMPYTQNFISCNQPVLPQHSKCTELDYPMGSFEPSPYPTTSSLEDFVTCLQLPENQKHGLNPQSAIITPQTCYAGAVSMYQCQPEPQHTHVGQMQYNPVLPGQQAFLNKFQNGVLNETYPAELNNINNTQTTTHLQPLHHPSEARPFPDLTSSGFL

Records with an inconclusive call do not appear. Calls of active or inactive are those of the source. Unless noted, the call rests on the fitted dose curve; in most records, active means well fitted curve in the direction sought with a large enough effect in the repeat runs; inconclusive means weak or mixed curves; inactive means no such curve, though single readings can be large; an effect the other way counts as inactive or inconclusive.

Acetylcholinesterase (Homo sapiens), sequence (P22303 whole entry, looked up): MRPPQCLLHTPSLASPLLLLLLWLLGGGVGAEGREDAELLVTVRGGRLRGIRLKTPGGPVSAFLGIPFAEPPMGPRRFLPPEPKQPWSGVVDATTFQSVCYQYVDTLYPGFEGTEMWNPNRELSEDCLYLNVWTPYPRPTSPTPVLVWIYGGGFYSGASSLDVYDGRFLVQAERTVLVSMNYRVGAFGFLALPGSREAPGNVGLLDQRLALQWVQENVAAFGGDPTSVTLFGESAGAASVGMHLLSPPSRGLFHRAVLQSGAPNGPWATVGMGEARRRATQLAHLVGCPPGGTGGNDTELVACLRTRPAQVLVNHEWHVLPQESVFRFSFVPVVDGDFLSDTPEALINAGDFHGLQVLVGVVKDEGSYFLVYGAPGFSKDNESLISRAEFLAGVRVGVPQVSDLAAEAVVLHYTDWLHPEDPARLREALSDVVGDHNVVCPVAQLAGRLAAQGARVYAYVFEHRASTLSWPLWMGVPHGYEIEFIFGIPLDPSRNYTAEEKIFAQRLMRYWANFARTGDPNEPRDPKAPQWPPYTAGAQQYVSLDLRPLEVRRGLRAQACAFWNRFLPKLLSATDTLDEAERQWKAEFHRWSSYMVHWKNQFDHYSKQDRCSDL
Aromatase (Homo sapiens), sequence (P11511 whole entry, looked up): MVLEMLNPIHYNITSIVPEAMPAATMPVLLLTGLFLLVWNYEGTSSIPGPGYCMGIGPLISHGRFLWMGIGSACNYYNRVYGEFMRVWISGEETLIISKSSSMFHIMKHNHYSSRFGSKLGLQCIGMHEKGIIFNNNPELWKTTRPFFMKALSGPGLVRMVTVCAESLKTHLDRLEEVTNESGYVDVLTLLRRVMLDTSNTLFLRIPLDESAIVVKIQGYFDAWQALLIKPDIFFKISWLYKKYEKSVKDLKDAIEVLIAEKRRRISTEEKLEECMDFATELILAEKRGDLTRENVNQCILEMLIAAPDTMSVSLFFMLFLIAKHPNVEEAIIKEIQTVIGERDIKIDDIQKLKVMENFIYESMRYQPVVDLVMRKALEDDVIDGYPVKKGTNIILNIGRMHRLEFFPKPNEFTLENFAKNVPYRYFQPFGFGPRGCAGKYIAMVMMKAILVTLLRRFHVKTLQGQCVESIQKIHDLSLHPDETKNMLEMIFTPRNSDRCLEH

On to `CCCCCC=CCC=CCCCCCCCC(=O)OCC`, for which the Potency result in assay [1] and in [2] was “inactive” each time.
For `COc1cc2c(N3CCN(C(=O)Nc4ccc(OC(C)C)cc4)CC3)ncnc2cc1OCCCN1CCCCC1`, the Potency result in assay [2] was “inactive”.
In the case of `COc1cc(C(=O)NCc2ccc(OCCN(C)C)cc2)cc(OC)c1OC`, the Potency result in assay [2] is “inactive”.
In the case of `CCC(=O)O[C@](Cc1ccccc1)(c1ccccc1)[C@H](C)CN(C)C`, the Potency result in assay [3], in assay [5], in [6], in assay [20], in [24] and in assay [29] was “inactive” in each case. For the same compound, the outcome in [4], in assay [7], in assay [8], in assay [9], in assay [10] and in assay [11] was inactive. Further, the compound was classed as inactive in [12], in [13], in assay [14], in assay [15], in assay [16] and in assay [17]. For the same compound, the compound was called inactive in assay [18], in assay [19], in [25] and in assay [28]. In addition, the Potency is 38 µM (active) in [21]; 60.3 µM (active) in assay [22]; 67.6 µM (active) in assay [23]; 26.9 µM (active) in assay [26]; 53.7 µM (active) in assay [27].
Consider `C1CCc2nnnn2CC1`, for which, in [30], the Potency entry was “inactive”. Moreover, the compound was classed as inactive in assay [31].
Regarding `Cc1ccc(C(=O)C(C)CN2CCCCC2)cc1` (stereo not given), the Potency result in [1] and in assay [2] was “inactive” each time.
